High-throughput results as filed in PubChem.
Hits are enriched below; roughly 32% of the tested compounds scored in any of these assays.
PostGolgi ctrl – inhibits growth of the yeast control strain; inhibition, % at 10 µM; 5% of 98,000 active; efflux-deficient yeast background strain, growth absorbance A615, 16 h
CYP2C9 inh – human CYP2C9 inhibition; inhibition, % at 5 µM; 20% of 96,000 active; CYP2C9 Supersomes, luciferin-H conversion, luminescence; P11712;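 active means blocking of liver enzyme CYP2C9 beyond about 50% at 5 µM, limit read from the data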
Target sequence (P11712 whole entry, looked up): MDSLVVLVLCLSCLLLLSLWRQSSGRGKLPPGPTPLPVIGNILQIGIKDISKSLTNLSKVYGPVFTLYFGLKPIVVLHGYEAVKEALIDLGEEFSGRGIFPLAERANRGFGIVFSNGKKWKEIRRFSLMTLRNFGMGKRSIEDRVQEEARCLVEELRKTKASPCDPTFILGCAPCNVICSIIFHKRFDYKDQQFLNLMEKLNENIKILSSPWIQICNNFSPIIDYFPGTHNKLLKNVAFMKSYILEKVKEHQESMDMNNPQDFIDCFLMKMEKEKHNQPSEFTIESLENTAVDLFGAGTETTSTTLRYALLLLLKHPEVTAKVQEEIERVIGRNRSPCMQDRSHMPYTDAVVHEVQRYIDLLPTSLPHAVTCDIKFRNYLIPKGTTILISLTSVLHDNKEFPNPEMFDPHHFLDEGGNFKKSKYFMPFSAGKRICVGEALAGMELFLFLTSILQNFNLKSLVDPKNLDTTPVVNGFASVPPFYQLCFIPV
CYP2C9 act – CYP2C9 (human) activation. recombinant CYP2C9, luciferin-H conversion, luminescence; hits give high values; factor 1 = untreated enzyme, 0 = blocked. activation factor at 5 µM. 1.4% of 96,000 active;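 active means activation factor of 2 or more for CYP2C9 at a 5 µM dose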;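 further: 0 = sulfaphenazole-blocked wells and 1 = vehicle-only wells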
PostGolgi yeast – growth inhibition of a yeast mutant, post-Golgi transport screen; post-Golgi transport phenotypic cell assay; inhibition, % at 10 µM; 0.9% of 98,000 active; AID 739;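 further: yeast cells grown in 1536-well plates; yeast grown about 18 h at 30C before absorbance read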
CYP2C19 activ – activators of human cytochrome P450 2C19. P33261. recombinant CYP2C19, luciferin-H EGE luminescence; hits give high values; 0 = fully inhibited enzyme, 1 = untreated enzyme. activation factor at 5 µM. 96,000 tested, under 10 active. AID 1025;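 active means activation factor of at least 2 at 5 µM in the primary screen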;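 further: 0 = wells with 2.5 mM tranylcypromine and 1 = vehicle-only wells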
CYP2C19 inhib – blocks human cytochrome P450 2C19 | P33261 | inhibition, % at 5 µM | 21% of 96,000 active | CYP2C19 Supersomes, luciferin-H EGE luminescence, 30 min;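 active means CYP2C19 inhibition above a set limit at 5 µM in the primary screen, cut at about 50% in these data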;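 further: plate controls were negative control wells for no effect and 2.5 mM tranylcypromine positive control for full effect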
* = called active by the depositor; . = no result given. Unless noted, no stated cut-off is given here; in the data, active means inhibition above about 30%; inactive means the rest.

SMILES | PostGolgi ctrl | CYP2C9 inh | CYP2C9 act | PostGolgi yeast | CYP2C19 activ | CYP2C19 inhib
O=C(O)c1ccccc1OCCOc1ccccc1C(=O)O | 44* | -18 | 1.2 | -8 | 1.1 | -9
Cc1csc(NC(=O)CNC(=O)OCc2ccccc2)n1 | 1 | 0 | 1 | -4 | 1 | 0
CNC(=O)Nc1cccc(C(F)(F)F)c1 | 15 | . | . | 10 | . | .
O=C(Nc1cc(S(=O)(=O)N2CCOCC2)ccc1O)c1ccco1 | 18 | 24 | 0.8 | -25 | 0.6 | 36
O=[N+]([O-])c1ccc(CSc2nnc(-c3cnccn3)o2)cc1 | 15 | 31 | 0.7 | 1 | 0.1 | 90*
CCOC(=O)CSc1nnc(CCc2nc3ccccc3[nH]2)n1C | 10 | 0 | 1 | 6 | 1 | 0
COc1ccc(N2C(=O)c3ccc(NC(C)=O)cc3C2=O)cc1 | 14 | 55* | 0.4 | 2 | 0.9 | 12
O=C(Nc1nc(-c2ccc(S(=O)(=O)N3CCCC3)cc2)cs1)C1COc2ccccc2O1 (stereo not given) | 4 | 92* | 0.1 | 0 | 0.4 | 62*
COc1ccc(Br)cc1CNc1ccc(O)cc1 | -2 | 30 | 0.7 | -16 | 0.3 | 73*
Cc1ccc2cc(CN(Cc3ccco3)S(=O)(=O)c3c(C)ccc4nsnc34)c(=O)[nH]c2c1 | 13 | 89* | 0.1 | 4 | 0.5 | 54*
c1ccc(OCCCCn2cnc3ccccc32)cc1 | 9 | 9 | 0.9 | 0 | 0.4 | 60*
CCOc1cccc(SCc2noc(C(=O)NCCOC)c2C(=O)O)c1 | 33* | 37 | 0.6 | 0 | 0.9 | 6
O=S(=O)(c1ccccc1)N1CCN(C2CCN(Cc3ccccc3)CC2)CC1 | 6 | 20 | 0.8 | 12 | 0.9 | 11
COc1ncnc2c1N[C@@](C)(O)c1c(F)c(F)c(F)c(F)c1S2 | -5 | 29 | 0.7 | 13 | 0.1 | 86*
O=C(CSc1nc2ccccc2[nH]1)c1ccco1 | -8 | 39 | 0.6 | -1 | 0.3 | 65*
COc1cccc(C(c2sc3ncnn3c2O)N2CCN(C(=O)c3ccco3)CC2)c1 (stereo not given) | 3 | . | . | -5 | . | .
C=CCn1c(SCC(=O)N2CCOCC2)nc2sc3c(c2c1=O)CCCC3 | 9 | 80* | 0.2 | 18 | 0.3 | 71*
CCOC(=O)c1c(C)n(C)c2ccc(OCC(O)Cn3c(C)nc4ccccc43)cc12 (stereo not given) | -1 | 70* | 0.3 | -12 | 0.5 | 47
CCOC(=O)N1CCN(c2cc(=O)n(-c3ccc(Br)cc3)c(=O)[nH]2)CC1 | -5 | 10 | 0.9 | 13 | 1 | -3
O=C(Nc1ccc2c(c1)OCCO2)NC1(C(F)(F)F)Oc2ccccc2O1 | 34* | -8 | 1.1 | 5 | 1.1 | -12
COC(=O)c1sc(N)c(C(=O)OC)c1COC(=O)c1c(C)noc1C | 9 | 97* | 0 | -3 | 0 | 96*
C#CCOC(=O)c1ccccc1C(=O)N(CC)CC | 5 | 4 | 1 | -1 | 0.9 | 8
O=C(c1ccc2c(c1)OCO2)N1CCc2ccccc2C1 | 12 | 16 | 0.8 | -2 | 0 | 100*
COc1ccc(NS(=O)(=O)c2cccs2)c(OC)c1 | -3 | -68 | 1.7 | 5 | 0.5 | 55*
O=C(NC1CS(=O)(=O)CC1NCc1ccco1)c1ccccc1 (stereo not given) | -5 | 10 | 0.9 | 2 | 0.7 | 26
SMILES | PostGolgi ctrl | CYP2C9 inh | CYP2C9 act | PostGolgi yeast | CYP2C19 activ | CYP2C19 inhib
O=C(O)c1oc2ccccc2c1CSc1ccccn1 | -7 | 11 | 0.9 | 4 | 1.1 | -8
COC(=O)C1C(=O)NC(SC)=C(C#N)C1c1ccccc1 (stereo not given) | 17 | 16 | 0.8 | 5 | 0.7 | 29
CS(=O)(=O)N(CC(=O)NCCSc1ccc(Cl)cc1)c1ccc2c(c1)OCO2 | 10 | 62* | 0.4 | 6 | 0.3 | 69*
CC(=O)c1ccc(NC(=O)Nc2ccc(NS(=O)(=O)c3ccc(C)cc3)cc2)cc1 | -2 | 8 | 0.9 | -3 | 0.9 | 6
COc1cccc(-c2nnc(SCC(=O)Nc3ccc(S(N)(=O)=O)cc3)n2C)c1 | 11 | 38 | 0.6 | -5 | 1 | 3
CC(OC(=O)Cn1c(C(F)(F)F)nc2ccccc21)C(=O)N1CCCc2ccccc21 (stereo not given) | -4 | 52* | 0.5 | 29 | 0.8 | 17
CC1CC(C)CN(C(=O)CSCC(=O)Nc2nc(-c3cccs3)cs2)C1 (stereo not given) | 72* | 84* | 0.2 | 5 | 0.6 | 40
Cc1sc2nc3n(c(=O)c2c1C)Cc1ccccc1-3 | . | 12 | 0.9 | . | 0.9 | 6
Cc1cc(NC(=O)CSc2nnc(C)c(=O)[nH]2)no1 | 6 | 6 | 0.9 | 3 | 1 | 2
O=C(Cn1cc2c(n1)CCCCC2)N1CCc2ccccc21 | 3 | 29 | 0.7 | 3 | 0.8 | 24
CCc1ccc(/C=N/NC(=O)c2cc(C3CC3)nc3ccc(Br)cc23)s1 | 13 | 36 | 0.6 | -5 | 0.9 | 10
CCSc1nc(N)c2c3c(sc2n1)CCC3 | 2 | 31 | 0.7 | 22 | 0 | 96*
CCCCCCn1c(-c2ccco2)nc2oc3cc(OC)ccc3c(=O)c2c1=O | 15 | 90* | 0.1 | 0 | 0.1 | 93*
CCCCNC(=O)c1onc(CSc2ccccc2F)c1C(=O)O | -1 | 57* | 0.4 | 4 | 1 | 0
CC(c1ccccc1)n1cc(C(=O)NCCCn2ccnc2)nn1 (stereo not given) | 19 | . | . | 1 | . | .
CN(C)c1ccnc2sc(C(=O)NCc3ccccc3)c(N)c12 | 63* | 39 | 0.6 | 13 | 1 | 5
COc1cccc(OCC(=O)NN=C2c3ccccc3-c3ccccc32)c1 | 19 | -67 | 1.7 | 4 | 0.7 | 33
C#CCn1c(S(=O)(=O)Cc2ccc(OC)cc2)nc(-c2ccccc2)c1-c1ccccc1 | 25 | 82* | 0.2 | 0 | 0.4 | 64*
O=C(c1ccccc1)c1cc(F)c(N2CCOCC2)cc1Cl | 6 | -17 | 1.2 | -2 | 0.4 | 59*
Cc1ccccc1NC(=O)C1(NC(=O)c2cccc(N3C(=O)CSC3c3ccccc3)c2)CCCCC1 (stereo not given) | 2 | 45 | 0.5 | 7 | 0.8 | 23
CCCc1[nH]nc2c1C(c1ccccc1OC)C(C#N)=C(N)O2 (stereo not given) | 6 | 17 | 0.8 | 6 | 0.7 | 28
Cc1ccccc1NC(=O)/C(=C\c1cccs1)NC(=O)c1ccco1 | -4 | -44 | 1.4 | 4 | 1.1 | -13
CCc1nnc(NC(=O)CCC(=O)N2CCN(CCOc3ccc(C)cc3)CC2)s1 | -1 | 29 | 0.7 | -3 | 0.8 | 17
COc1ccc(S(=O)(=O)NC(CC(=O)NCCc2ccc(OC)c(OC)c2)c2ccco2)cc1 (stereo not given) | 4 | 10 | 0.9 | -2 | 1 | 2
Cc1ccc(S(=O)(=O)N(CC(=O)N/N=C/c2cccc(Cl)c2)c2cccc3cccnc23)cc1 | 5 | 1 | 1 | 2 | 1 | -4
